Results: PubChem BioAssay (NCI)
This is part of a sample that, as a whole, favours compounds with a hit. Of some 83,000 tested, about 20% had one in any assay.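 Testing used 96-well plates and a 48-hour single-concentration exposure. Example: -40 means 40% of the starting cells died.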 Values without a mark were called inactive. The source made the active and inactive calls. The calls were made as follows: active = growth percent below 10; inactive = the rest.

Legend:
Test in all cases: NCI-60 one-dose screen, 48 h (100 = growth as untreated, 0 = no growth, -100 = all killed)
Conditions in all cases: 10 µM unless noted
HCT-15 colon = test system: HCT-15 colon
HT29 colon = test system: HT29 colon
SNB-75 CNS = test system: SNB-75 CNS
SNB-19 CNS = test system: SNB-19 CNS
U251 CNS = test system: U251 CNS
PC-3 prostate = test system: PC-3 prostate
SK-MEL-5 melanoma = test system: SK-MEL-5 melanoma
UACC-62 melanoma = test system: UACC-62 melanoma
LOX IMVI melanoma = test system: LOX IMVI melanoma
SK-MEL-28 melanoma = test system: SK-MEL-28 melanoma
SK-MEL-2 melanoma = test system: SK-MEL-2 melanoma
EKVX NSCLC = test system: EKVX NSCLC
SN12C renal = test system: SN12C renal
UO-31 renal = test system: UO-31 renal
TK-10 renal = test system: TK-10 renal
ACHN renal = test system: ACHN renal
CAKI-1 renal = test system: CAKI-1 renal
CCRF-CEM leukemia = test system: CCRF-CEM leukemia
MOLT-4 leukemia = test system: MOLT-4 leukemia

Compound	growth (HCT-15 colon) [%]	growth (HT29 colon)	growth (SNB-75 CNS)	growth (SNB-19 CNS)	growth (U251 CNS)	growth (PC-3 prostate)	growth (SK-MEL-5 melanoma)	growth (UACC-62 melanoma)	growth (LOX IMVI melanoma)	growth (SK-MEL-28 melanoma)	growth (SK-MEL-2 melanoma)	growth (EKVX NSCLC)	growth (SN12C renal)	growth (UO-31 renal)	growth (TK-10 renal)	growth (ACHN renal)	growth (CAKI-1 renal)	growth (CCRF-CEM leukemia)	growth (MOLT-4 leukemia)
O=C(NCCNc1nccc(-c2c(-c3cccc(F)c3)nc3sccn23)n1)c1ccc(Cl)cc1	40.1	35.2%	63.5%	71.9%	66.1%	72.5%	33.6%	14.7%	43.4%	64.9%	62.5%	63.2%	52.5%	28.1%	75.4%	34.2%	41.5%	58.2%	65.7%
CCOC(=O)Oc1c(OC)cc(C(=O)c2ccc(OC)c(O)c2OC)cc1OC	14.7	29.5%	34.1%	25.9%	23.5%	22.8%	32%	34.3%	49.7%	53.1%	24.8%	58.9%	46%	46.9%	43%	38.5%	32%	15.2%	28.1%
C=C(C)[C@@H]1CC[C@]2(C(=O)N[C@@H](Cc3ccccc3)C(=O)OC)CC[C@]3(C)[C@H](CC[C@@H]4[C@@]5(C)CCC(=O)C(C)(C)[C@@H]5CC[C@]43C)[C@@H]12	94	70.1%	87.1%	104%	85.2%	52.3%	95.2%	56.9%	73.9%	97.9%	75.8%	85.4%	95.3%	75.7%	90.9%	90.5%	45.5%	84.7%	64.6%
COc1ccc(/C=C2\Oc3cc(OCCCCCN4CCCCC4)ccc3C2=O)cc1OC	49.3	-59.2% (active)	81%	91%	87%	79.2%	66.7%	96.2%	63.2%	99.4%	92.4%	78.7%	86%	73.8%	82%	100%	94.3%	15.2%	70.2%
O=C(O)c1ccc(NCc2cn(-c3ccc(C(F)(F)F)cc3)nc2-c2ccc(C(=O)O)cc2)cc1	101	108%	91.8%	101%	99.7%	108%	103%	101%	99.4%	112%	112%	98%	103%	84.2%	106%	109%	95.8%	106%	109%
Nc1nc(Nc2ccccc2SSc2ccccc2Nc2nc(N)nc(-c3ccc(C(F)(F)F)cc3)n2)nc(-c2ccc(C(F)(F)F)cc2)n1	17.2	93.3%	86.2%	58%	41.2%	29.5%	88.9%	68.3%	27.5%	95.6%	93.7%	44.6%	57.6%	-84.6% (active)	95.4%	19.9%	-20.3% (active)	53.6%	56.2%
CC(=O)N1N=C(c2ccc(-n3ccc(C(F)(F)F)n3)c(F)c2)CC1c1ccc[nH]1 (centres undefined)	98.8	102%	103%	100%	99.3%	96.7%	97.7%	90.7%	98.1%	105%	94%	102%	102%	92.7%	108%	109%	95.4%	93.7%	85.6%
CCN(CC)CC[n+]1cc2cc(OC)c(OC)cc2c2ccc3cc4c(cc3c21)OCO4	32.9	-50.1% (active)	3.63% (active)	14.5%	-38.2% (active)	3.91% (active)	-68.3% (active)	31.7%	-85.8% (active)	22.7%	14.8%	17.5%	3.54% (active)	8.71% (active)	12.2%	8.72% (active)	26.5%	1.03% (active)	-5.52% (active)
COc1cc2oc(-c3cccc(C(=O)Nc4ccccc4)c3)cc(=O)c2c(O)c1OC	92.8	54.2%	21.8%	57.7%	36.9%	71%	71.7%	38.9%	88.1%	87.4%	65%	97.9%	74.8%	59.7%	60.8%	58%	48.9%	100%	99.7%
COc1cc(C=O)ccc1OC1OC(COC(C)=O)C(OC(C)=O)C(OC(C)=O)C1OC(C)=O (centres undefined)	99.3	105%	106%	103%	94.2%	95.8%	98.2%	100%	103%	110%	98.6%	99.9%	97.9%	93.1%	107%	107%	98.8%	54.9%	110%
CCN(CC)c1ccc(/C=N/NC(=O)CSc2nc3ccccc3c(=O)n2CCc2ccc(S(N)(=O)=O)cc2)c(O)c1	25.9	42.4%	59.2%	53.9%	31.7%	45%	29.4%	15.5%	11.5%	47.9%	38.5%	33.8%	28.2%	28.2%	31.3%	28.7%	36%	7.41% (active)	7.09% (active)
N/C(=N\C(N)=N\c1nc2ccccc2s1)c1cnccn1	11.6	24.1%	35.8%	37.4%	35.1%	31.1%	-48.5% (active)	-20.8% (active)	15.1%	21.6%	3% (active)	48%	36.7%	-12.9% (active)	37.9%	26.2%	15.5%	14.6%	8.63% (active)
CC(C)(C)c1ccc(NS(=O)(=O)c2ccc3nc(NC(=O)c4cnccn4)[nH]c3c2)cc1	28.6	11%	-30.3% (active)	40%	35.3%	28.3%	13.4%	40.4%	40.4%	45.8%	45.3%	58.6%	44.3%	36.1%	57.4%	39.6%	21.7%	7.84% (active)	27.7%
CNCCn1c(=O)c2cc(OC)c(OC)cc2c2ccc3cc4c(cc3c21)OCO4	17.3	2.8% (active)	-0.403% (active)	8.32% (active)	5.74% (active)	8.41% (active)	-60.7% (active)	-79.7% (active)	-46.1% (active)	-34.2% (active)	-76.1% (active)	-6.68% (active)	2.31% (active)	-66.4% (active)	-68.9% (active)	-76% (active)	-84.9% (active)	-1.64% (active)	-10.3% (active)
C=C(C)[C@@H]1CC[C@]2(C(=O)N3CCN(C)CC3)CC[C@]3(C)[C@H](CC[C@@H]4[C@@]5(C)C/C(=C/c6cccnc6)C(=O)C(C)(C)[C@@H]5CC[C@]43C)[C@@H]12	44.5	20.9%	79.7%	68.7%	52.3%	18.6%	68.6%	81.4%	78.7%	83.1%	82.8%	83.8%	57.6%	57.2%	101%	71.7%	79.8%	28.9%	14.9%
COc1ccc(C(=O)Nc2cccc(C3CCc4c(cc(OC)c(OC)c4OC)O3)c2)cc1 (centres undefined)	30.2	17.6%	26.3%	53.3%	36.4%	49.3%	60.2%	38.7%	50.3%	61.4%	37.9%	54.7%	69.6%	53.9%	80.8%	68.9%	54.3%	36.5%	22.5%
